Data from PubChem BioAssay.

Assay: E. coli DRC41 culture turbidity changes, primary screen, E. coli filamentation inducer project, strain DRC41, OD650, 48 h (AID 1152);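 further: E. coli MC1000 strain DRC41 lacking acrAB efflux pump and sulA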
Conditions: E. coli DRC41 (acrAB sulA), higher = more signal, called active from +8 up or from −8 down

z-score, inactive:
C=CCC(OC(C)=O)[C@@H]1[C@@H](N(Cc2cc3ccccc3o2)C(=O)c2ccc(-c3ccccc3)cc2)c2cc(OCCCO)ccc2N1C(=O)Cc1ccc(OC)cc1 (some centres not stated) -1.14
COCC(=C=CC[C@@H](O)c1ccc(OCCO)cc1)CCO 1.15
CC(C)(C)OC(=O)CC[C@]12N=C(c3ccc(OCCCO)cc3)O[C@H]1c1ccccc1N(Cc1ccccc1)C2=O 0.617
O=C1OCCC/C=C\[C@H]2OC34C=CCN(c5ccc6ccccc6c5)C(=O)[C@H]3N(CCCO)C(=O)[C@@H]4C12 (some centres not stated) -0.52
C=C/C=C/[C@@H]1C(=C)CN([C@@H](Cc2ccccc2)C(=O)OC)[C@H]1[C@@H](O)Cc1ccccc1 0.834
O=C1NC(=O)C2C1C=CC(C(O)c1ccccn1)N2Nc1ccc(Cl)cc1Cl (configuration not stated) -0.889
CC(C)C[C@@H]1NC(=O)CNC(=O)[C@@]23C(=O)N[C@@H](Cc4ccccc4)C2[C@H](C)[C@@]2(C)O[C@H]2C3/C=C/C/C=C\CNC1=O (some centres not stated) -0.455
CCOC(=O)C1=C[C@@H](c2ccccc2)N(S(=O)(=O)c2ccc(C)cc2)[C@H]1c1ccccc1 -0.388
[N-]=[N+]=NCc1ccccc1C[C@]1(C(=O)N2CCOCC2)COC(c2ccc(OCCCO)cc2)=N1 2.57
COCCOC(=O)N1C(=O)[C@@]2(c3cc(C#Cc4ccc(OC)cc4)ccc31)[C@H](C(=O)NC[C@H](O)c1ccccc1)[C@H]1C(=O)O[C@H](c3ccccc3)[C@H](c3ccccc3)N1[C@@H]2c1ccc(OCCO)cc1 1.34
COCCOC(=O)N1C(=O)[C@@]2(c3cc(C#CCC(C(=O)OC)C(=O)OC)ccc31)[C@H](c1ccc(OCCO)cc1)N1[C@H](c3ccccc3)[C@H](c3ccccc3)OC(=O)[C@H]1[C@@H]2C(=O)Nc1nc2ccccc2s1 2.25
COCCOC(=O)N1C(=O)[C@@]2(c3cc(C#CCNC(N)=O)ccc31)[C@H](c1ccc(O)cc1)N1[C@H](c3ccccc3)[C@H](c3ccccc3)OC(=O)[C@H]1[C@@H]2C(=O)N1CCN(c2ncccn2)CC1 -0.279
COc1cc(C(O)C2C=CC3C(=O)N(Cc4ccccc4)C(=O)C3N2n2cnnc2)cc(OC)c1OC (configuration not stated) 1.31
CCCCC=C[C@@H](NC(=O)c1ccccc1)c1ccccc1 -2.36
COc1ccc([Si](C)(C)[C@@H]2[C@@H](CC(=O)N3Cc4ccccc4C[C@H]3CO)O[C@]3(C(=O)N(c4ccccc4)c4ccccc43)[C@H]2C)cc1 0.162
CCOC(=O)C1=CCC(c2ccccc2)N(S(=O)(=O)c2ccc([N+](=O)[O-])cc2)C1 (configuration not stated) -0.72
[N-]=[N+]=NCc1ccccc1[C@@H]1OC(c2ccc(OCCCO)cc2)=N[C@]1(Cc1ccccc1N=[N+]=[N-])C(=O)N1CCCCC1 0.155
C=CCN1C(=O)[C@]2(O[C@H](CCO)[C@@H]([Si](C)(C)c3ccc(OC)cc3)[C@@H]2C)c2cc(N3C(=O)COc4ccccc43)ccc21 0.512
COCCCNC(=O)[C@@]1(c2ccc([N+](=O)[O-])cc2)CC(=O)N(CC23CC4CC(CC(C4)C2)C3)[C@@H]1c1ccc(CO)cc1I -0.355
CC(C)OC(=O)CC(=O)CC(O)c1ccc([N+](=O)[O-])cc1 (configuration not stated) -0.314
CCOC(=O)C1=CCC(c2ccco2)N(S(=O)(=O)c2ccc(C)cc2)C1 (configuration not stated) 0.323
[N-]=[N+]=Nc1ccccc1[C@@H]1OC(c2ccc(OCCCO)cc2)=N[C@]1(Cc1ccccc1)C(=O)NCc1ccccc1 -0.165
[N-]=[N+]=NCc1ccccc1C[C@@]1(C(=O)N2CCCCC2)N=C(c2ccc(OCCCO)cc2)O[C@@H]1c1ccccc1CN=[N+]=[N-] 0.464
O=C1C2C=CC(C(O)c3ccc(I)cc3)N(Nc3ccccc3)C2C(=O)N1c1ccccc1 (configuration not stated) -1.11
CC(C)C(=C=CC[C@@H](O)c1cccc(OCCO)c1)C[C@@H](O)c1ccccn1 0.599
COC(=O)[C@@]1(Cc2ccccc2CN=[N+]=[N-])N=C(c2ccc(OCCCO)cc2)O[C@H]1c1ccccc1 -0.571
CCOC(=O)C[C@H]1[C@H](OC(=O)c2cc3ccccc3oc2=O)[C@@H](NC(=O)c2ccc3ccccc3c2)c2cc(OCCCO)ccc2N1C(=O)Cc1ccc(OC)cc1 -0.62
